Test results taken from PubChem BioAssay (NCI).
About 79,000 compounds went through this panel and 15% of them were active in at least one assay; those are over-represented in the sample as a whole. Cut-off read from the data, not from the text of the source: active = growth inhibition above about 70%; inactive = the rest.

Experiments:
[1] = NCI Yeast Anticancer Drug Screen. Data for the rad50 strain (AID 155);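 note: 0% = growth of vehicle-only cultures of the same strain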; conditions: S. cerevisiae rad50 strain growth inhibition; at 50.0 µM; stronger effect = higher value
How it was run: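 Cells are treated with compound, grown, and their growth is then scored against vehicle-only cultures of the same repair-deficient yeast strain.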

[2] = NCI Yeast Anticancer Drug Screen. Data for the mec2-1 strain (AID 157); conditions: S. cerevisiae mec2-1 strain, at 50.0 µM, stronger effect = higher value
How it was run: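 Each compound was tested on mec2-1 yeast, a strain altered in DNA damage repair or cell cycle control. Growth inhibition is reported relative to vehicle.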

[3] = NCI Yeast Anticancer Drug Screen. Data for the sgs1 mgt1 strain (AID 161);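 note: 0% = growth of cultures given vehicle only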; conditions: S. cerevisiae sgs1 mgt1 strain, at 50.0 µM, stronger effect = higher value
How it was run: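 Inhibition of yeast growth, normalised to vehicle-treated controls, is reported for a strain bearing genetic alterations in DNA damage repair.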

[4] = NCI Yeast Anticancer Drug Screen. Data for the cln2 rad14 strain (AID 165);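 note: 0% = growth equal to vehicle treated cultures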; conditions: S. cerevisiae cln2 rad14 strain, at 50.0 µM, stronger effect = higher value
How it was run: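 Test compounds were added to cln2 rad14 yeast cultures; inhibition of growth was then determined by comparison with vehicle treatment.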

[5] = NCI Yeast Anticancer Drug Screen. Data for the bub3 strain (AID 167); conditions: S. cerevisiae bub3 mutant strain, at 50.0 µM, stronger effect = higher value
How it was run: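 Part of a panel of yeast mutants defective in DNA damage repair or cell cycle regulation. Each strain is grown with compound, and inhibition is calculated relative to solvent-treated cultures.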

[6] = NCI Yeast Anticancer Drug Screen. Data for the mlh1 rad18 strain (AID 175); conditions: S. cerevisiae mlh1 rad18 strain growth inhibition; at 50.0 µM; stronger effect = higher value
How it was run: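 Inhibition values reflect reduced growth of mutant yeast versus vehicle-treated controls following compound exposure; the mutations affect DNA damage repair.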

Measured: growth inhibition

CN1/C(=C/C=C/C=C/C=C2C(=O)c3ccccc3C2=O)C(C)(C)c2ccccc21
inactive: [1] -13.6% | [2] 10.5% | [3] 16.1% | [4] -39.5% | [5] -8.9% | [6] 26.8%

CC(C)CCC[C@@H](C)[C@H]1CC[C@H]2C3=CC=C4C[C@H](OC(=O)c5ccccc5)CC[C@]4(C)[C@H]3CC[C@]12C
inactive: [1] 0.4% | [2] 5.5% | [3] 11% | [4] 3.7% | [5] -1.25% | [6] -10.2%

Cc1nc2ccc(S(=O)(=O)Nc3ccc(Cl)cc3)cc2c(=O)n1NC(=O)CNc1ccc(Cl)cc1
inactive: [1] 33.3% | [2] 22.4% | [3] 42.2% | [4] 15.6% | [5] 19.9% | [6] 24.2%

COc1ccccc1NC(=O)CC(=O)NN
inactive: [1] -0.25% | [2] 2.15% | [3] -3.9% | [4] -25.1% | [5] -1.8% | [6] 0.7%

COC(=O)C(=O)C(C(=O)C(=O)Nc1ccccc1[N+](=O)[O-])c1nc2ccc([N+](=O)[O-])cc2[nH]c1=O (centres undefined)
inactive: [1] 17.8% | [2] 15.2% | [3] 5% | [4] 26.6% | [5] 27.8% | [6] 20.7%

Cc1ccc(S(=O)(=O)Nn2c(O)c(C#N)c(-c3ccc(N(C)C)cc3)c(C#N)c2=O)cc1
inactive: [1] -6.7% | [2] -20.1% | [3] -44.5% | [4] 1.7% | [5] -19.1% | [6] -20.9%

O=c1c2cc([N+](=O)[O-])ccc2c2ccc([N+](=O)[O-])cc2c(=O)n1-c1ccc2c(c1)Cc1ccccc1-2
inactive: [1] 21.5% | [2] -21% | [3] -19.2% | [4] -21.4% | [5] -8.35% | [6] -5%

CC(C)C(=O)OCC1OC(n2cnc3c(=S)nc[nH]c32)C(OC(=O)C(C)C)C1OC(=O)C(C)C (centres undefined)
inactive: [1] -6.8% | [2] 2.2% | [3] 2.4% | [4] -13.4% | [5] -9.55% | [6] 2.1%

O=C(O)Cc1ccc(Oc2ccc(CC(=O)O)cc2)cc1
inactive: [1] -4.15% | [2] -9.5% | [3] 1.85% | [4] -48.8% | [5] -8.75% | [6] 0.55%

CC(=O)N(C(C)=O)c1ccc2c3c(cccc13)CC2
inactive: [1] 0% | [2] -3.9% | [3] 2.6% | [4] -19.1% | [5] 8.1% | [6] -1.2%

c1cc[n+](CC[n+]2ccccn2)nc1
inactive: [1] 11.7% | [2] 22% | [3] 7.65% | [4] 16.4% | [5] 45.6% | [6] 46.1%

O=C1CCC(C2(O)c3ccccc3-c3ccccc32)C(=O)N1 (centres undefined)
inactive: [1] -20.7% | [2] -16.1% | [3] -22.3% | [4] 22.4% | [5] 4.65% | [6] 1.4%

CC(C)CC(=O)CCc1ccccc1
inactive: [1] -45% | [2] -19.9% | [3] -46.9% | [4] -6.35% | [5] -29.1% | [6] -3.55%

Cc1cc(C)c(C(=O)c2ccccc2C)c(C)c1
inactive: [1] 21.3% | [2] -1% | [3] -0.35% | [4] -23.5% | [5] 11.3% | [6] 15.7%

CC(=O)Nc1c(F)c(F)c(F)c(F)c1F
inactive: [1] 20.1% | [2] 2.2% | [3] -11.7% | [4] -35% | [5] 14.3% | [6] -13.1%

CCCC(C)C(=O)OCCOC (centres undefined)
inactive: [1] 2.85% | [2] -5.3% | [3] -2.95% | [4] -19.1% | [5] 4.45% | [6] 0%

CCOC(=O)C1SCCC1(C)O (centres undefined)
inactive: [1] 18.9% | [2] 21.7% | [3] 16.6% | [4] 16.8% | [5] 3.55% | [6] 12.7%

C[C@@H]1CN(c2ccccc2)C[C@H](C)OS(=O)O1 (some centres undefined)
inactive: [1] 2.65% | [2] -1.95% | [3] -12.8% | [4] -16.6% | [5] -6.95% | [6] -0.7%

CC(C)=CCNc1ccccc1
inactive: [1] -11.3% | [2] -24.1% | [3] 1.7% | [4] 17.4% | [5] 1.05% | [6] -7.3%
